Data taken from PubChem BioAssay (EPA / NIEHS).
The source made the active and inactive calls. Rule for the calls: active = hit-call score of the fitted dose curve at least 0.9, where 1 is the maximum; inactive = score below 0.9.

How the values were obtained:
Conditions in all cases: mRNA level, 48 h; actives raise or lower the signal
[1] = read-out: Glutathione S-Transferase (GSTA2), GSTA2 (gene 2939); assay: LTEA_HepaRG_GSTA2: Life Technologies and Expression Analysis (LTEA) Assay for Glutathione S-Transferase (GSTA2) using HepaRG (AID 2283497)
Method in brief: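 Differentiated human HepaRG cells were exposed in duplicate for 48 h in serum-free induction medium, 8 points from 100 uM top in half-log steps, 0.5% DMSO. GSTA2 mRNA was measured by TaqMan qRT-PCR, normalized to ACTB, GAPDH and POLR2A; bidirectional fit versus DMSO.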

[2] = read-out: Glutamate-cysteine ligase catalytic (GCLC), GCLC (gene 2729); assay: LTEA_HepaRG_GCLC: Life Technologies and Expression Analysis (LTEA) Assay for Glutamate-cysteine ligase catalytic (GCLC) using HepaRG (AID 2283498)
Method in brief: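 Differentiated HepaRG cells exposed 48 h in serum-free induction medium, eight-point half-log series topping at 100 uM in 0.5% DMSO, duplicates. GCLC mRNA by qRT-PCR normalized to ACTB, GAPDH and POLR2A, fitted bidirectionally versus DMSO.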

[3] = read-out: growth arrest and DNA damage 45 (GADD45G), GADD45G (gene 10912); assay: LTEA_HepaRG_GADD45G: Life Technologies and Expression Analysis (LTEA) Assay for growth arrest and DNA damage 45 (GADD45G) using HepaRG (AID 2283499)
Method in brief: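 Differentiated human HepaRG cells, 48 h post-plating, exposed 48 h in serum-free induction medium to 8 half-log concentrations (top 100 uM, 0.5% DMSO) in duplicate. GADD45G mRNA measured by Fluidigm TaqMan qRT-PCR, normalized to ACTB, GAPDH, POLR2A; bidirectional fit versus DMSO.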

[4] = read-out: Glutamate-cysteine ligase regulatory (GCLM), GCLM (gene 2730); assay: LTEA_HepaRG_GCLM: Life Technologies and Expression Analysis (LTEA) Assay for Glutamate-cysteine ligase regulatory (GCLM) using HepaRG (AID 2283500)
Method in brief: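 Differentiated HepaRG cells exposed 48 h in serum-free induction medium to eight half-log concentrations up to 100 uM (0.5% DMSO). GCLM mRNA by TaqMan qRT-PCR, normalized to ACTB, GAPDH and POLR2A; bidirectional fit versus DMSO.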

[5] = read-out: Glutathione S-transferase M3 (GSTM3), GSTM3 (gene 2947); assay: LTEA_HepaRG_GSTM3: Life Technologies and Expression Analysis (LTEA) Assay for Glutathione S-transferase M3 (GSTM3) using HepaRG (AID 2283501)
Method in brief: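 Differentiated human HepaRG cells were exposed in duplicate for 48 h in serum-free induction medium, 8 points from 100 uM top in half-log steps, 0.5% DMSO. GSTM3 mRNA was measured by TaqMan qRT-PCR, normalized to ACTB, GAPDH and POLR2A; bidirectional fit versus DMSO.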

[6] = read-out: Heat shock 70 kDa protein 1 (HSPA1A), gene 3303; assay: LTEA_HepaRG_HSPA1A: Life Technologies and Expression Analysis (LTEA) Assay for Heat shock 70 kDa protein 1 (HSPA1A) using HepaRG (AID 2283502)
Method in brief: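 Human HepaRG cells in serum-free induction medium were exposed in duplicate for 48 h to 8 half-log concentrations, highest 100 uM, in 0.5% DMSO. HSPA1A mRNA read by TaqMan qRT-PCR, normalized to ACTB, GAPDH, POLR2A, fitted bidirectionally against DMSO.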

[7] = read-out: Hypoxia-inducible factor 1-alpha (Homo sapiens) (UniProt Q16665); assay: LTEA_HepaRG_HIF1A: Life Technologies and Expression Analysis (LTEA) Assay for Hypoxia-inducible factor 1 (HIF1A) Trancription factor using HepaRG (AID 2283503)
Method in brief: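 Differentiated HepaRG cells in serum-free induction medium exposed 48 h, in duplicate, to 8-point half-log series from 100 uM in 0.5% DMSO. HIF1A mRNA measured by TaqMan qRT-PCR, normalized to ACTB/GAPDH/POLR2A, fitted bidirectionally versus DMSO.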

[8] = read-out: 3-Hydroxy-3-Methylglutaryl-CoA Synthase 2 (HMGCS2), HMGCS2 (gene 3158); assay: LTEA_HepaRG_HMGCS2: Life Technologies and Expression Analysis (LTEA) Assay for 3-Hydroxy-3-Methylglutaryl-CoA Synthase 2 (HMGCS2) using HepaRG (AID 2283504)
Method in brief: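 Human HepaRG cells in serum-free induction medium were exposed in duplicate for 48 h to 8-point half-log series from 100 uM top in 0.5% DMSO. HMGCS2 mRNA measured by TaqMan qRT-PCR, normalised to ACTB, GAPDH, POLR2A; bidirectional fit versus DMSO.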

HGF (gene 3082) = assay: LTEA_HepaRG_HGF: Life Technologies and Expression Analysis (LTEA) Assay for Hepatocyte Growth Facto (HGF) using HepaRG (AID 2283505)
Method in brief: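 Differentiated HepaRG cells in serum-free induction medium exposed 48 h in duplicate, 8 half-log concentrations from 100 uM in 0.5% DMSO. HGF mRNA by qRT-PCR, normalised to ACTB, GAPDH, POLR2A; bidirectional fitting.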

[9] = read-out: Insulin Like Growth Factor 1 (IGF1), IGF1 (gene 3479); assay: LTEA_HepaRG_IGF1: Life Technologies and Expression Analysis (LTEA) Assay for Insulin Like Growth Factor 1 (IGF1) using HepaRG (AID 2283506)
Method in brief: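 Differentiated HepaRG cells in serum-free induction medium, exposed 48 h in duplicate to 8 half-log concentrations up to 100 uM in 0.5% DMSO. IGF1 mRNA by Fluidigm qRT-PCR, normalised to ACTB, GAPDH and POLR2A.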

Measured: AC50

Chain of Hypoxia-inducible factor 1-alpha (Homo sapiens) (Q16665 whole entry, looked up): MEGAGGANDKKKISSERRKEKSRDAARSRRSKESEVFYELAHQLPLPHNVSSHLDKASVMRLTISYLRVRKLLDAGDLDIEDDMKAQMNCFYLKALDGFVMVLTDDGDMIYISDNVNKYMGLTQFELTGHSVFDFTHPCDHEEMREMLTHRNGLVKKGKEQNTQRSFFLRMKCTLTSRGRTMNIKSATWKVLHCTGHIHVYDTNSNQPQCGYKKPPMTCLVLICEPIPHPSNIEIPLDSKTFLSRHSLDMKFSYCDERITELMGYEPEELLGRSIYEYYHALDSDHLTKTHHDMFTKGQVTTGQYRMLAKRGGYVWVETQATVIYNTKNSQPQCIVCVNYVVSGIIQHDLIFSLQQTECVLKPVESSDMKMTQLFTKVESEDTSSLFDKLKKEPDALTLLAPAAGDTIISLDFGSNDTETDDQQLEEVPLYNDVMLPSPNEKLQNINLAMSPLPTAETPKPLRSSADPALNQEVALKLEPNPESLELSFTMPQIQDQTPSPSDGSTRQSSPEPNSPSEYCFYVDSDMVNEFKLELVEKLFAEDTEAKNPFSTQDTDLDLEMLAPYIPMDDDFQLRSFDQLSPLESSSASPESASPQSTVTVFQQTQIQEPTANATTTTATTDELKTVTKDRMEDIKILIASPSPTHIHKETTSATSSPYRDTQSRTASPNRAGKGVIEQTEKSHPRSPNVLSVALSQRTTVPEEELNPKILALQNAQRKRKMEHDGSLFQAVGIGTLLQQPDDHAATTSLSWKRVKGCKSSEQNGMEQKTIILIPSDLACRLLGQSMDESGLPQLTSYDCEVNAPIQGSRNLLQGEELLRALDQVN

CCC(C)c1cc([N+](=O)[O-])cc([N+](=O)[O-])c1O (configuration not stated)
active: [1] 2.72 µM | [2] 1.29 µM | [3] 4.96 µM | [4] 50 µM | [5] 4.16 µM | [6] 2.49 µM | [7] 18.5 µM | [8] 2.93 µM | HGF (gene 3082) 2.87 µM | [9] 1.24 µM

Oc1ccc(Cl)cc1Cl
inactive: all assays above

Cc1cc(-c2ccc(N)c(C)c2)ccc1N
active: [3] 26 µM | [8] 19.3 µM
inactive: all other assays above

ClC1=C(Cl)[C@]2(Cl)[C@@H]3[C@H]4C[C@H]([C@@H]5O[C@H]45)[C@@H]3[C@@]1(Cl)C2(Cl)Cl
active: [1] 32.6 µM | [8] 30.5 µM | [9] 5.52 µM
inactive: all other assays above

C=CC(N)=O
inactive: all assays above

Cc1cccc([N+](=O)[O-])c1
inactive: all assays above

CC#Cc1cc(C)nc(Nc2ccccc2)n1
active: [1] 28 µM | [2] 32.8 µM | [4] 50 µM | [5] 14.5 µM | [8] 32.5 µM | HGF (gene 3082) 50 µM | [9] 33.1 µM
inactive: [3] | [6] | [7]

CCOC(=O)C(O)(c1ccc(Cl)cc1)c1ccc(Cl)cc1
inactive: all assays above

Cc1cc(O)ccc1Cl
inactive: all assays above

CC(C)(c1ccccc1)c1ccc(O)cc1
active: [1] 87.3 µM | HGF (gene 3082) 83.2 µM
not listed: [8]
inactive: all other assays above

CO/C=C(/C(=O)OC)c1ccccc1COc1cccc(C(F)(F)F)n1
active: [1] 9.29 µM | [3] 6.56 µM | [4] 8.95 µM | [5] 50 µM | [7] 32 µM | [8] 6.85 µM | HGF (gene 3082) 50 µM | [9] 5.31 µM
inactive: [2] | [6]

ClC1=C(Cl)[C@]2(Cl)[C@@H]3[C@@H]4C[C@@H]([C@H]5O[C@@H]45)[C@@H]3[C@@]1(Cl)C2(Cl)Cl
active: [1] 50 µM | [7] 0.0315 µM | [9] 9.92 µM
not listed: [8]
inactive: all other assays above

CC(C)(O)C(=O)Nc1ccc([N+](=O)[O-])c(C(F)(F)F)c1
active: [8] 44.8 µM | HGF (gene 3082) 0.0291 µM | [9] 0.0443 µM
inactive: all other assays above

Clc1ccc(C(Cl)(Cl)Cl)cc1
not listed: [8]
inactive: all other assays above

O=C(NC(=O)c1c(F)cccc1F)Nc1cc(Cl)c(OC(F)(F)C(F)F)c(Cl)c1
not listed: [8]
inactive: all other assays above

CCC(C)(CC)c1cc(NC(=O)c2c(OC)cccc2OC)on1
active: [2] 63.8 µM | [3] 80.1 µM | [9] 1.79 µM
not listed: [8]
inactive: all other assays above

C=CC(=O)NCNC(=O)C=C
active: [1] 12.7 µM | [7] 15.6 µM | [9] 50 µM
not listed: [8]
inactive: all other assays above

CCC(C)(c1ccc(O)cc1)c1ccc(O)cc1
not listed: [8]
inactive: all other assays above

O=S(=O)(O)C(F)(F)C(F)(F)C(F)(F)C(F)(F)C(F)(F)C(F)(F)F
active: [3] 3.41 µM | [7] 4.59 µM
not listed: [8]
inactive: all other assays above
